Experimental data: PubChem BioAssay (NCI)
About 79,000 compounds went through this panel and 15% of them were active in at least one assay; those are over-represented in the sample as a whole. Values without a mark were called inactive. Calls of active or inactive are those of the source. No stated cut-off is given here; in the data, active means growth inhibition above about 70%; inactive means the rest.

Legend:
[1] = NCI Yeast Anticancer Drug Screen. Data for the rad50 strain (AID 155);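 further: 0% = growth of vehicle-only cultures of the same strain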; conditions: S. cerevisiae rad50 strain growth inhibition, hits give high values
How it was run: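 A DNA repair-deficient yeast mutant serves as the test organism; compound-induced growth inhibition is calculated against vehicle-treated cells.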

[2] = NCI Yeast Anticancer Drug Screen. Data for the mec2-1 strain (AID 157); conditions: S. cerevisiae mec2-1 strain, hits give high values
How it was run: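 Readout is yeast growth inhibition, normalised to vehicle-treated controls, in the mec2-1 strain exposed to compound.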

[3] = NCI Yeast Anticancer Drug Screen. Data for the sgs1 mgt1 strain (AID 161);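 further: 0% = growth of cultures given vehicle only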; conditions: S. cerevisiae sgs1 mgt1 strain, hits give high values
How it was run: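 Yeast cells carrying a defined DNA-repair defect were exposed to test compounds. Growth inhibition was measured relative to vehicle-treated controls.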

[4] = NCI Yeast Anticancer Drug Screen. Data for the cln2 rad14 strain (AID 165);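 further: 0% = growth equal to vehicle treated cultures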; conditions: S. cerevisiae cln2 rad14 strain, hits give high values
How it was run: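 Relative to vehicle controls, growth inhibition of compound-treated cln2 rad14 yeast was recorded.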

[5] = NCI Yeast Anticancer Drug Screen. Data for the bub3 strain (AID 167); conditions: S. cerevisiae bub3 mutant strain, hits give high values
How it was run: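 Inhibition values come from growth of compound-treated mutant yeast normalised to vehicle-treated controls.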

[6] = NCI Yeast Anticancer Drug Screen. Data for the mlh1 rad18 strain (AID 175); conditions: S. cerevisiae mlh1 rad18 strain growth inhibition, hits give high values
How it was run: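 Test agents were incubated with a yeast strain of defined genotype (DNA damage repair defect). Inhibition of growth was derived by comparison with vehicle-exposed cultures.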

[7] = at 5.0 µM (retest, dose inferred, filed as 0.5)
[8] = at 50.0 µM (retest, dose inferred, filed as 5.0)

In the case of `CSCSCC(CO)NC(=O)/C=C/c1c(C)[nH]c(=O)[nH]c1=O` (configuration not stated), the growth inhibition [1, 7] is reported as -2%, the growth inhibition [1, 8] is reported as 0% and the growth inhibition ([1]; at 50.0 µM) is reported as 92.5% (active). For the same compound, the growth inhibition [2, 7] was 1%, the growth inhibition [2, 8] was 7% and the growth inhibition ([2]; at 50.0 µM) was 94.2% (active). The growth inhibition [3, 7] was 1%, the growth inhibition [3, 8] was 4% and the growth inhibition ([3]; at 50.0 µM) was 93.8% (active). For the same compound, the growth inhibition [4, 7] was -3%, the growth inhibition [4, 8] was -11% and the growth inhibition ([4]; at 50.0 µM) was 92.2% (active). The growth inhibition [5, 7] was 3%, the growth inhibition [5, 8] was 21% and the growth inhibition ([5]; at 50.0 µM) was 92.8% (active). For the same compound, the growth inhibition [6, 7] was 3%, the growth inhibition [6, 8] was 8% and the growth inhibition ([6]; at 50.0 µM) was 92.9% (active).
For `O=C(Nc1nnc(-c2ccccc2)s1)c1cc(=O)c2cc(Cl)ccc2o1`, the growth inhibition [1, 7] was -3%, the growth inhibition [1, 8] was 45% and the growth inhibition ([1]; at 50.0 µM) was 99.3% (active). The growth inhibition [2, 7] was 0%, the growth inhibition [2, 8] was 58% and the growth inhibition ([2]; at 50.0 µM) was 99.7% (active). For the same compound, the growth inhibition [3, 7] was -3%, the growth inhibition [3, 8] was 78% (active) and the growth inhibition ([3]; at 50.0 µM) was 99.5% (active). For the same compound, the growth inhibition [4, 7] was 6%, the growth inhibition [4, 8] was 62% and the growth inhibition ([4]; at 50.0 µM) was 98.8% (active). The growth inhibition [5, 7] was 4%, the growth inhibition [5, 8] was 77% (active) and the growth inhibition ([5]; at 50.0 µM) was 99.4% (active). The growth inhibition [6, 7] was 2%, the growth inhibition [6, 8] was 71% (active) and the growth inhibition ([6]; at 50.0 µM) was 98.9% (active).
For `O=C1C=CC(=O)N1c1cccc([N+](=O)[O-])c1`, the growth inhibition [1, 7] was 78% (active), the growth inhibition [1, 8] was 99% (active) and the growth inhibition ([1]; at 50.0 µM) was 99.6% (active). For the same compound, the growth inhibition [2, 7] was 95% (active), the growth inhibition [2, 8] was 100% (active) and the growth inhibition ([2]; at 50.0 µM) was 99.7% (active). For the same compound, the growth inhibition [3, 7] was 93% (active), the growth inhibition [3, 8] was 99% (active) and the growth inhibition ([3]; at 50.0 µM) was 99.5% (active). The growth inhibition [4, 7] was 84% (active), the growth inhibition [4, 8] was 99% (active) and the growth inhibition ([4]; at 50.0 µM) was 99.7% (active). The growth inhibition [5, 7] was 99% (active), the growth inhibition [5, 8] was 99% (active) and the growth inhibition ([5]; at 50.0 µM) was 99.3% (active). For the same compound, the growth inhibition [6, 7] was 91% (active), the growth inhibition [6, 8] was 99% (active) and the growth inhibition ([6]; at 50.0 µM) was 99.5% (active).
In the case of `O=C(COc1ccccc1)Oc1c(Cl)c(Cl)c(Cl)c(Cl)c1Cl`, the growth inhibition [1, 7] is reported as 23%, the growth inhibition [1, 8] is reported as 94% (active) and the growth inhibition ([1]; at 50.0 µM) is reported as 94% (active). For the same compound, the growth inhibition [2, 7] was 28%, the growth inhibition [2, 8] was 97% (active) and the growth inhibition ([2]; at 50.0 µM) was 98% (active). The growth inhibition [3, 7] was 34%, the growth inhibition [3, 8] was 98% (active) and the growth inhibition ([3]; at 50.0 µM) was 96% (active). For the same compound, the growth inhibition [4, 7] was 10%, the growth inhibition [4, 8] was 97% (active) and the growth inhibition ([4]; at 50.0 µM) was 96% (active). The growth inhibition [5, 7] was 11%, the growth inhibition [5, 8] was 96% (active) and the growth inhibition ([5]; at 50.0 µM) was 98.3% (active). For the same compound, the growth inhibition [6, 7] was 23%, the growth inhibition [6, 8] was 97% (active) and the growth inhibition ([6]; at 50.0 µM) was 97.5% (active).
For `Cc1[nH]c2ccccc2c1SCc1ccccc1`, the growth inhibition [1, 7] was -5%, the growth inhibition [1, 8] was 99% (active) and the growth inhibition ([1]; at 50.0 µM) was 99.2% (active). The growth inhibition [2, 7] was 2%, the growth inhibition [2, 8] was 100% (active) and the growth inhibition ([2]; at 50.0 µM) was 99.7% (active). The growth inhibition [3, 7] was 0%, the growth inhibition [3, 8] was 100% (active) and the growth inhibition ([3]; at 50.0 µM) was 99.5% (active). For the same compound, the growth inhibition [4, 7] was -2%, the growth inhibition [4, 8] was 99% (active) and the growth inhibition ([4]; at 50.0 µM) was 99.3% (active). The growth inhibition [5, 7] was -6%, the growth inhibition [5, 8] was 99% (active) and the growth inhibition ([5]; at 50.0 µM) was 99.5% (active). For the same compound, the growth inhibition [6, 7] was -7%, the growth inhibition [6, 8] was 98% (active) and the growth inhibition ([6]; at 50.0 µM) was 99.3% (active).
In the case of `Cc1c(-c2ccc(C(=N)N)cc2)oc(-c2ccc(C(=N)N)cc2)c1C`, the growth inhibition [1, 7] is reported as 88% (active), the growth inhibition [1, 8] is reported as 98% (active) and the growth inhibition ([1]; at 50.0 µM) is reported as 89% (active). The growth inhibition [2, 7] was 84% (active), the growth inhibition [2, 8] was 98% (active) and the growth inhibition ([2]; at 50.0 µM) was 90% (active). The growth inhibition [3, 7] was 92% (active), the growth inhibition [3, 8] was 99% (active) and the growth inhibition ([3]; at 50.0 µM) was 88.1% (active). For the same compound, the growth inhibition [4, 7] was 80% (active), the growth inhibition [4, 8] was 96% (active) and the growth inhibition ([4]; at 50.0 µM) was 89% (active). The growth inhibition [5, 7] was 87% (active), the growth inhibition [5, 8] was 99% (active) and the growth inhibition ([5]; at 50.0 µM) was 86% (active). The growth inhibition [6, 7] was 90% (active), the growth inhibition [6, 8] was 97% (active) and the growth inhibition ([6]; at 50.0 µM) was 84.5% (active).
In the case of `CCCCCCCCCCCCCC(=O)NO`, the growth inhibition [1, 7] is reported as 97% (active), the growth inhibition [1, 8] is reported as 97% (active) and the growth inhibition ([1]; at 50.0 µM) is reported as 89.2% (active). The growth inhibition [2, 7] was 99% (active), the growth inhibition [2, 8] was 98% (active) and the growth inhibition ([2]; at 50.0 µM) was 91.3% (active). For the same compound, the growth inhibition [3, 7] was 99% (active), the growth inhibition [3, 8] was 98% (active) and the growth inhibition ([3]; at 50.0 µM) was 92.8% (active). For the same compound, the growth inhibition [4, 7] was 89% (active), the growth inhibition [4, 8] was 96% (active) and the growth inhibition ([4]; at 50.0 µM) was 88.2% (active). The growth inhibition [5, 7] was 99% (active), the growth inhibition [5, 8] was 98% (active) and the growth inhibition ([5]; at 50.0 µM) was 90.2% (active). The growth inhibition [6, 7] was 99% (active), the growth inhibition [6, 8] was 97% (active) and the growth inhibition ([6]; at 50.0 µM) was 89.1% (active).
With `O=C(Nc1cccc2ccccc12)OCC1CCc2ccccc2C1` (configuration not stated) the growth inhibition [1, 7] was -1%, the growth inhibition [1, 8] was 6% and the growth inhibition ([1]; at 50.0 µM) was 12.9%. The growth inhibition [2, 7] was -6%, the growth inhibition [2, 8] was 2% and the growth inhibition ([2]; at 50.0 µM) was 22.6%. It also gave a growth inhibition [3, 7] of -4%, a growth inhibition [3, 8] of 17% and a growth inhibition ([3]; at 50.0 µM) of 54.2%. It also gave a growth inhibition [4, 7] of -8%, a growth inhibition [4, 8] of -9% and a growth inhibition ([4]; at 50.0 µM) of 9.25%. For the same compound, the growth inhibition [5, 7] was -2%, the growth inhibition [5, 8] was 29% and the growth inhibition ([5]; at 50.0 µM) was 72.2% (active). For the same compound, the growth inhibition [6, 7] was -5%, the growth inhibition [6, 8] was 27% and the growth inhibition ([6]; at 50.0 µM) was 31.1%.
With `CCOc1c(N=Nc2ccccc2OC)c(-c2ccccc2)nn1C(N)=S` the growth inhibition [1, 7] was 10%, the growth inhibition [1, 8] was 38% and the growth inhibition ([1]; at 50.0 µM) was 67%. The growth inhibition [2, 7] was 1%, the growth inhibition [2, 8] was 35% and the growth inhibition ([2]; at 50.0 µM) was 63%. The growth inhibition [3, 7] was 26%, the growth inhibition [3, 8] was 61% and the growth inhibition ([3]; at 50.0 µM) was 76.1% (active). The growth inhibition [4, 7] was -8%, the growth inhibition [4, 8] was 20% and the growth inhibition ([4]; at 50.0 µM) was 44%. The growth inhibition [5, 7] was -1%, the growth inhibition [5, 8] was 29% and the growth inhibition ([5]; at 50.0 µM) was 26.8%. It also gave a growth inhibition [6, 7] of 2%, a growth inhibition [6, 8] of 39% and a growth inhibition ([6]; at 50.0 µM) of 53.4%.
